Data on 18 compounds can be found in PubChem BioAssay (NCATS).

The test system of one assay is NIH3T3. As to the kind of experiment: qHTS assay to identify novel small-molecules to repurpose for Merkel cell carcinoma treatment (AID 1296009). Also: nearly all actives have a fitted effect of over 60% in size. The conditions noted are these: MCC and control cell lines, CellTiter-Glo viability, 72 h; series mostly up to 44.8 µM. A digest of the protocol:
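CellTiter-Glo luminescence after 72 hr compound exposure at 37 degree celsius gave cell viability. Libraries NPC and MIPE were run as 8- and 11-point dose responses; RLUs normalized to DMSO (negative) and no-cell (cytotoxicity) controls.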
(In general: qHTS replaces the single test concentration by a dilution series.)

The test system of another assay is C33A. As to the kind of experiment: Primary qHTS to identify gynecologic anti-cancer compounds using libraries of approved drugs and bioactive compounds (AID 1345084). Also: nearly all actives have a fitted effect of over 55% in size. Also: potency is read from the fitted curve at half-maximal effect. As to activity change, negative = cytotoxicity: % is scaled to controls: 0 for no effect and ±100 for the full control effect. The settings on record: Gynecologic cancer cell panel viability, ATPlite luminescence, 48 h; series mostly up to 57.5 µM. A digest of the protocol: (§1)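 ATP-based viability (ATPlite), 1,000 cells/well, 16 h pre-incubation, 48 h compound at 37 C, 5% CO2, 15 min RT before read.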

Another assay has as its system CAOV3. The assay is described as above. The conditions noted are these: Gynecologic cancer cell panel viability, ATPlite luminescence, 48 h; series mostly up to 57.5 µM. A digest of the protocol: as §1
For orientation: Cellular ATP, detected with luciferase, serves as a proxy for viable cell number.

For the next assay, the system named is CASKI. Described as above. The conditions noted are these: Gynecologic cancer cell panel viability, ATPlite luminescence, 48 h; series mostly up to 57.5 µM. The essentials:
as §1

Another assay relates to Es-2. The description is as above. The conditions noted are these: Gynecologic cancer cell panel viability, ATPlite luminescence, 48 h; series mostly up to 57.5 µM. A digest of the protocol: as §1
Another assay deals with Hek293T. Described as above. The settings on record: Gynecologic cancer cell panel viability, ATPlite luminescence, 48 h, control line for the selectivity index; series mostly up to 57.5 µM. The essentials:
as §1

The test system of the next assay is JEG-3. The description is as above. The settings on record: Gynecologic cancer cell panel viability, ATPlite luminescence, 48 h; series mostly up to 57.5 µM. The essentials: as §1
The test system of the next assay is HeLa. Described as above. The settings on record: Gynecologic cancer cell panel viability, ATPlite luminescence, 48 h; series mostly up to 57.5 µM. A digest of the protocol:
as §1

Inconclusive results are not listed. Unmarked numbers belong to inactive results. Active and inactive are the calls of the source. Calls follow the shape of the dose curve; as a rule, active = well fitted curve in the direction sought with a large enough effect; inconclusive = small, poorly fitted or top-dose-only effect, or another doubt; inactive = no such curve, though single readings can be large; an effect the other way counts as inactive or inconclusive.

For the compound `COC(=O)CC(O)CC(O)/C=C/c1c(C)ccc2c1C(OC(C)=O)CC(C)C2` (stereo not drawn), the Potency entry in the assay on NIH3T3, in the assay with C33A, in the assay with CAOV3, in the assay with CASKI, in the assay on Es-2 and in the assay with Hek293T was “inactive” in each case. In the assay on JEG-3, the Potency result was “inactive”.
For the compound `C=C1CO[C@@]2(O[C@H]3CC4C5CC=C6C[C@@H](O)C[C@@H](O[C@@H]7OC[C@H](O)[C@H](O[C@@H]8OC[C@@H](O)[C@H](O)[C@H]8O)[C@H]7O[C@@H]7O[C@@H](C)[C@H](OC(C)=O)[C@@H](OC(C)=O)[C@H]7OC(C)=O)[C@]6(C)C5CC[C@]4(C)[C@@H]3[C@@H]2C)[C@@H](O)[C@H]1OC1OC(C)C(O)C(O)C1O` (stereo partly drawn), the outcome in the assay with NIH3T3 is “inactive [at 9.27 µM]”. Further, the activity change, negative = cytotoxicity is -13% [at 6.55 µM] in the assay with CAOV3; -16.5% [at 6.55 µM] in the assay with CASKI; -0.0762% [at 6.55 µM] with Es-2; -7.77% [at 6.55 µM] in the assay with HeLa; -3.45% [at 6.55 µM] in the assay with Hek293T; -10.9% [at 6.55 µM] with JEG-3.
Regarding `CCn1c(-c2nonc2N)nc2c(C#CCO)ncc(OCCCN)c21`, the Potency entry in the assay with NIH3T3, with C33A, with Es-2 and in the assay with HeLa was “inactive” in each case. Further, the Potency with CASKI was 25.1 µM (active).
In the case of `COc1cc2ncnc(Nc3cccc(I)c3)c2cc1OC`, the Potency entry in the assay with NIH3T3, in the assay on C33A, in the assay on CASKI, in the assay with Es-2, in the assay with Hek293T and with JEG-3 was “inactive” throughout.
In the case of `CC(=O)O[C@H]1CC2C(COC(=O)CC(C)C)=CO[C@@H](OC(=O)CC(C)C)C2[C@]12CO2` (stereo partly drawn), the Potency result with NIH3T3, in the assay on C33A, in the assay with Es-2, in the assay on HeLa, in the assay on Hek293T and in the assay on JEG-3 was “inactive” throughout.
Consider `CC(C)(O)/C=C/C(=O)[C@](C)(O)[C@H]1[C@H](O)C[C@@]2(C)[C@@H]3CC=C4[C@@H](C[C@H](O[C@@H]5O[C@H](CO)[C@@H](O)[C@H](O)[C@H]5O)C(=O)C4(C)C)[C@]3(C)C(=O)C[C@]12C`, for which the Potency result in the assay with NIH3T3, in the assay with C33A, in the assay on CASKI, with Es-2, in the assay on HeLa and with Hek293T was “inactive” each time. For the same compound, in the assay with JEG-3, the Potency entry is “inactive”.
Turning to `CCCc1cc(C)n(C)c(=O)c1CN(C)C(=O)c1cc(-c2ccc(N3CCN(C(C)C)CC3)nc2)cc2c1cnn2C(C)C`, the Potency entry in the assay with NIH3T3, in the assay with CASKI, with Es-2, with Hek293T and in the assay on JEG-3 was “inactive” throughout.
For `COc1ccccc1N1CCN(CC(C(=O)NC(C)(C)C)c2ccccc2)CC1` (stereo not drawn), the Potency result in the assay with NIH3T3, in the assay with CAOV3, with CASKI, in the assay with Es-2, with HeLa and in the assay with Hek293T was “inactive” each time. In addition, in the assay on JEG-3, the Potency result is “inactive”.
Take `O=C(Nc1ccn(Cc2ccc(O)cc2C(F)(F)F)n1)c1c(F)cccc1F`: the Potency result with NIH3T3, in the assay on C33A, with CAOV3, in the assay on CASKI, with Es-2 and in the assay on Hek293T was “inactive” each time. For the same compound, in the assay on JEG-3, the Potency entry is “inactive”.
As for `C/C=C/[C@@H]1C=C[C@@H]2C[C@H](C)CC[C@H]2[C@]1(C)/C(O)=C1/C(=O)[C@@H](CO)N(C)C1=O`, the Potency entry with NIH3T3, with CAOV3, in the assay on CASKI, in the assay on Es-2, in the assay on HeLa and in the assay on Hek293T was “inactive” in each case. For the same compound, the Potency entry with JEG-3 is “inactive”.
As for `CCC(C)CC(=O)OC1C(=O)C(CO)=CC(O)C1C(C)C` (stereo not drawn), the Potency with C33A was 31.6 µM (active); in the assay on CAOV3, 28.2 µM (active); with CASKI it was 28.2 µM (active).
`Cc1sc2c(c1C)C(c1ccc(Cl)cc1)=N[C@H](CC(=O)NCCCCNC(=O)COc1cccc3c1C(=O)N([C@H]1CCC(=O)NC1=O)C3=O)c1nnc(C)n1-2`: the Potency entry with C33A, in the assay on CAOV3 and with CASKI was “inactive” throughout.
Turning to `CC(=O)c1ccc2c(c1)[C@H](NC(=O)c1ccc(F)c(Cl)c1)[C@H](O)C(C)(C)O2`, the Potency entry in the assay on NIH3T3, with C33A, in the assay with CASKI, with Es-2, with HeLa and with Hek293T was “inactive” in each case. For the same compound, in the assay with JEG-3, the Potency result is “inactive”.
Regarding `CO[C@H]1[C@@H](O)[C@H](O[C@H]2CC[C@@]3(C)C(CCC4C3CC[C@]35COC6(COC(=O)C6)C3CCC45O)C2)O[C@@H](C)[C@@H]1OC1OC(CO)C(OC2OC(CO)C(O)C(O)C2O)C(O)C1O` (stereo partly drawn), the outcome with NIH3T3 is “inactive [at 9.27 µM]”. The activity change, negative = cytotoxicity was -2.83% [at 11.6 µM] in the assay with CASKI, -29.3% [at 11.6 µM] with Hek293T and 18.5% [at 11.6 µM] with JEG-3.
As to `OC(CC1c2ccccc2-c2cncn21)C1CCCCC1` (stereo not drawn), the Potency entry with C33A, in the assay on CAOV3, in the assay with CASKI, with Es-2, in the assay with HeLa and in the assay with Hek293T was “inactive” throughout. The Potency result in the assay on JEG-3 is “inactive”.
Take `CCNC1(C(N)=O)CCN(c2ncnc3c2nc(-c2ccccc2Cl)n3-c2ccc(Cl)cc2)CC1`: the Potency result with C33A, in the assay with CAOV3, in the assay with CASKI, in the assay with Es-2, in the assay on HeLa and with Hek293T was “inactive” each time.
Regarding `COc1c(CCC(=O)O)cccc1O[C@@H]1O[C@H](CO)[C@@H](O)[C@H](O)[C@H]1O`, the Potency entry in the assay on C33A, in the assay on CAOV3, in the assay on CASKI, with Es-2, with HeLa and in the assay with Hek293T was “inactive” in each case. Also, the Potency entry in the assay on JEG-3 is “inactive”.
As to `CCCC(CCC)C(=O)NCc1ccc2c(cnn2-c2ccccc2OC)c1`, the Potency entry in the assay with C33A, in the assay with CAOV3, in the assay with CASKI, in the assay with Es-2, with HeLa and in the assay on Hek293T was “inactive” throughout. Also, the Potency entry with JEG-3 is “inactive”.
